Values joined by “and” are separate entries in the source; they are usually repeats but may differ in a detail not shown here. Equal values may be shown once. Records with an inconclusive call do not appear. Active and inactive are the calls of the source. The calls were made as follows: active = hit-call score of the fitted dose curve at least 0.9, where 1 is the maximum; inconclusive = response in the unintended direction; inactive = score below 0.9.
target: Agonist Androgen Response Element (ARE), AR (gene 367) (UniProt P10275); test: OT_AR_ARELUC_AG_1440: Odyssey Thera (OT) 24-hour CHO-K1 Luciferase Assay for Agonist Androgen Response Element (ARE) (AID 2283379)
Protocol: OT_AR_ARELUC_AG_1440 is a cell-based, single-readout assay that uses CHO-K1, a chinese hamster ovary cell line, with measurements taken at 24 hours after chemical dosing in a 384-well plate.OT_AR_ARELUC_AG_1440 is one of one assay component(s) measured or calculated from the OT_AR_ARELUC_AG_1440 assay. It is designed to make measurements of luciferase induction, a form of inducible reporter, as detected with bioluminescence signals by Luciferase technology.Data from the assay component OT_AR_ARELUC_AG_1440 was analyzed into 1 assay endpoint. This assay endpoint, OT_AR_ARELUC_AG_1440, was analyzed in the positive analysis fitting direction relative to DMSO as the negative control and baseline of activity. Using a type of inducible reporter, measures of receptor for gain-of-signal activity can be used to understand the reporter gene at the pathway-level as they relate to the gene AR. Furthermore, this assay endpoint can be referred to as a primary readout, because the performed assay has only produced 1 assay endpoint. To generalize the intended target to other relatable targets, this assay endpoint is annotated to the nuclear receptor intended target family, where the subfamily is steroidal.
To identify AR agonists, CHO-K1 cells are seeded into a white-walled/white-bottom 384-well plate, followed by treatment with compounds of interest or controls for 24 hours. A luciferase assay mix containing D-luciferin and ATP in PBS is then added to the cells and luminescence quantified on a Luminoskan (Thermo Scientific) luminometer. Modulation of this assay is quantified as an increase in mean luminescence intensity relative to vehicle controls. To evaluate specificity of the AR / ARE-luc assay, several known AR agonists, AR antagonists, and ER-selective compounds were also tested in 5-pt concentration-response format in a minimum of 7 assay plates. OT determined the reproducibility of DHT-induced AR/ARE-luc transcriptional activation with a total of seven 384-well plates run on 2 different days, for 24-h time frames. A minimum of 3 replicate wells were analyzed for each sample with 14 replicate wells for vehicle controls. Luminescence data were captured on the Luminoskan luminometer.

Sequence of Agonist Androgen Response Element (ARE), AR (gene 367) (P10275 whole entry, looked up): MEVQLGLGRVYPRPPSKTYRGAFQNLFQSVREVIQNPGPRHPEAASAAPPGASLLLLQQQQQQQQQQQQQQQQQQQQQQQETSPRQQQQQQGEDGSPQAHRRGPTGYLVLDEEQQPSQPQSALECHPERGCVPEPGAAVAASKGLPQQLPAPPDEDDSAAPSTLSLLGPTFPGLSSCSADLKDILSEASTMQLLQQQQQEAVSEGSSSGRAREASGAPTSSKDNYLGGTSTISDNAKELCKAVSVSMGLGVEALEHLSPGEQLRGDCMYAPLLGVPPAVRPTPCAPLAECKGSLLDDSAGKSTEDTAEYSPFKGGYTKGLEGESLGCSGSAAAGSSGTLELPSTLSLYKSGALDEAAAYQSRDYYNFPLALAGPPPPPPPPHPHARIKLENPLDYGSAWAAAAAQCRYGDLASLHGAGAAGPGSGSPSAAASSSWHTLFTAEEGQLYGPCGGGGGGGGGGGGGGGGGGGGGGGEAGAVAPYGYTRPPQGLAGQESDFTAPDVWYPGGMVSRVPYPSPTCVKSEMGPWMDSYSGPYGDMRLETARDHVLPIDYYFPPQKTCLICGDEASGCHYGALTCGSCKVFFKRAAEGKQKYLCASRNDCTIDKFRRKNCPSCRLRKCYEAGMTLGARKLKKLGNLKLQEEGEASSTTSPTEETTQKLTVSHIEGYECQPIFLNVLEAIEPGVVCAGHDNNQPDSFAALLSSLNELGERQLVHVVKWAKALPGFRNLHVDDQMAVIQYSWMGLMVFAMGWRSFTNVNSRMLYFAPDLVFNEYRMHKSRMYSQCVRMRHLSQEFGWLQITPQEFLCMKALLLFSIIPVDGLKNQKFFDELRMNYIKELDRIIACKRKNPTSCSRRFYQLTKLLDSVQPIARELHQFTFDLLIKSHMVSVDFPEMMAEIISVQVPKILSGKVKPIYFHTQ

Compound	outcome	AC50
NS(=O)(=O)C(F)(F)C(F)(F)C(F)(F)C(F)(F)C(F)(F)C(F)(F)C(F)(F)C(F)(F)F	inactive	
Cc1ccccc1CO[C@@H]1C[C@@]2(C(C)C)CC[C@]1(C)O2	inactive	
CCC(=O)O[C@H]1CC[C@H]2[C@@H]3CCC4=CC(=O)CC[C@]4(C)[C@H]3CC[C@]12C		3.34 nM (active) and 0.907 nM (active) and 1.93 nM (active)
CCOC(=O)C(O)(c1ccc(Cl)cc1)c1ccc(Cl)cc1	inactive	
O=C(N[C@H]1CN2CCC1CC2)c1cc2ccoc2cn1		71.8 µM (active)
CC1=C2C[C@H]3[C@@H](CC=C4C[C@@H](O)CC[C@@]43C)[C@@H]2CC[C@]12O[C@@H]1C[C@H](C)CN[C@H]1[C@H]2C	inactive	
CCNc1nc(NC(C)C)nc(SC)n1	inactive	
c1cc2ccc3cccc4ccc(c1)c2c34	inactive	
CC(C)(O)C(=O)Nc1ccc([N+](=O)[O-])c(C(F)(F)F)c1	inactive	
O=C(NC(=O)c1c(F)cccc1F)Nc1cc(Cl)c(OC(F)(F)C(F)F)c(Cl)c1	inactive	
